Screens (PubChem)
Only some compounds are listed: those with a hit (about 8% of all), similar ones and a draw of the others.
FMDV inh: blocks foot and mouth disease virus | FMDV antiviral cell-based qHTS | Potency, µM (top dose mostly 57.9 µM), without a hit: at the highest dose activity change, negative = inhibition, most hits filed as inhibitors | actives 1.2% (n = 410,000) | AID 1159524; calls by dose curve; tested in HEK293T cells; note: read-out not given here; potency is the fitted concentration of half-maximal effect; % is set by controls: 0 for no effect and ±100 for the full control effect; nearly all actives have a fitted effect of over 45% in size
HCV inh: blocks hepatitis C virus; Huh7.5.1 HCVcc-Cre infection, luciferase reporter, 44 h; Potency, µM (top dose mostly 41.8 µM), for the others: at the top dose activity change, negative = inhibition, actives largely listed as inhibitors; actives 3.4% (n = 340,000); active = well fitted inhibition curve with a large enough effect; inconclusive = small, poorly fitted or top-dose-only effect, or another doubt; inactive = no such curve, though single readings can be large or run the other way; note: potency is the fitted concentration of half-maximal effect; % is set by controls: 0 for no effect and ±100 for the full control effect
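Infectious HCV cell culture screen: compound-treated cells (1,000/well, pre-plated 4 h) are infected with HCVcc-Cre at roughly 0.5 moi and grown 44 h. Infection is quantified by luciferase signal after 15 min substrate incubation at room temperature.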
MARV entry inh: blocks Marburg virus binding to or entry into cells; Marburg virus pseudotyped entry inhibition, cell reporter; Potency, µM (doses to about 37.8 µM), for inactives: at the top dose activity change, negative = inhibition, actives largely listed as inhibitors; actives 1.8% (n = 300,000); calls by dose curve; tested in HEK293 cells; note: potency is the fitted concentration of half-maximal effect; % is set by controls: 0 for no effect and ±100 for the full control effect
SARS PLpro yeast: blocks SARS-CoV papain-like protease in a yeast assay. actives 0.19% (n = 330,000). S. cerevisiae expressing SARS-CoV PLpro, growth rescue. Potency, µM (titrated, usually from 32.9 µM), inactives show top-dose activity, positive = growth rescue, hits mostly activators. AID 485353; calls by dose curve; note: potency is the fitted concentration of half-maximal effect; 0% is about no effect; nearly all actives have a fitted effect of over 55% in size
HCMV antiviral: blocks human cytomegalovirus replication; HFF cells, HCMV-luciferase reporter, 72 h; stronger effect = lower value; activity change, negative = inhibition, % at 57.5 µM; actives 4.5% (n = 410,000); AID 1259415; in the data active = activity change below about -60%; inconclusive = no clear call, values can overlap the other calls; inactive = above about -39%; note: % is set by controls: 0 for no effect and ±100 for the full control effect
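After 16 h attachment at 37C, HFF cells received test compound and HCMV-luciferase (1 PFU/cell); reporter luminescence read 72 h later, data normalized against buffer-only and known inhibitor Salinomycin.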
Lassa entry inh: Lassa virus entry inhibition | Potency, µM (top dose mostly 37.9 µM), for the others: top-dose activity change, negative = inhibition, actives largely listed as inhibitors | AID 540256 | Lassa virus pseudotype entry inhibition, cell reporter | actives 1.2% (n = 300,000); calls by dose curve; tested in HEK293 cells; note: potency is the fitted concentration of half-maximal effect; % is set by controls: 0 for no effect and ±100 for the full control effect; nearly all actives have a fitted effect of over 50% in size
* = called active by the depositor; ? = inconclusive; . = no result given; ! = not confirmed by another sample; [ ] = remark or other dose.

SMILES	FMDV inh	HCV inh	MARV entry inh	SARS PLpro yeast	HCMV antiviral	Lassa entry inh
COC(=O)CN1C(=O)CSc2ccc(S(=O)(=O)N3CCOCC3)cc21	-5%	.	.	.	-32	1%[46.1 µM]
Cc1cc2c(cc1C)-c1c(ssc1=Nc1ccc(S(N)(=O)=O)cc1)C(C)(C)N2	-10%	13µM*	.	-2%	117	.
O=C(NCC(c1cccnc1)N1CCN(c2ccc(F)cc2)CC1)c1cccc(Cl)c1 (stereo not drawn)	25µM*	14µM*	?	-12%	42	-20%
COc1ccc(-n2nc(C(=O)NCC(=O)Nc3cc(OC)ccc3OC)c3ccccc3c2=O)cc1	?	?	?	-2%	-15	.
Cc1noc(C)c1COc1cccc(C(=O)NCCc2c[nH]c3ccccc23)c1	-18%	?	?	-1%	29	10µM*
Cc1cccc(/C=N/n2c(C3CCCCC3)n[nH]c2=S)c1	-10%	-7%	.	0%	.	.
CCc1ccc(/C=C/C(=O)c2c(C)cc(C)[nH]c2=O)cc1	28µM*	?	?	-7%	-95*	?
CCOc1ccc(CCNC(=O)c2cn(CC)c3ccc(S(=O)(=O)N4CCc5ccccc5C4)cc3c2=O)cc1OCC	-16%	.	15%[46.1 µM]	.	-5	-11%[46.1 µM]
c1ccc(-n2cnc3ccccc32)nc1	9%	-23%	-9%	-8%	?	14%
CC(C)C(=O)Nc1cccc(NC(=S)NC(=O)c2ccc(Cl)cc2)c1	?	?	?	9%	-73*	-29%
O=C(O)c1cccnc1Nc1ccc(Cl)cc1	18%	5%	?	5%	-72*	?
COc1ccc(C(=O)Nc2ccc(C)cn2)c(OC)c1	1.8µM*	10µM*	1µM*	-21%	-76*	0.65µM*
CCOc1ccc(-n2ccnc(SCC(=O)Nc3ccc(OC)cc3OC)c2=O)cc1	-28%	8.9µM*	?	0%	-24	-30%[46.1 µM]
CN(C(=O)CSc1nc2ccc(NC(=O)c3cccs3)cc2s1)c1ccccc1	?	.	-25%[46.1 µM]	.	-76*	?
COc1ccc2ccccc2c1/C=N/NC(=S)Nc1cc(S(=O)(=O)N2CCOCC2)ccc1N1CCOCC1	-19%	?	0%	11%	-34	0%
O=C(c1ccc2c(=O)n3c(nc2c1)CCCCC3)N1CCN(C(c2ccccc2)c2ccccc2)CC1	-21%	?	?	-2%	-65*	16µM*
CCN(c1ccccc1)S(=O)(=O)c1cc(C(=O)NCC(c2ccc(OC)cc2)N(C)C)ccc1C (stereo not drawn)	-9%	10µM*	.	.	-13	.
Cc1cc(C)cc(-n2c(SCC(=O)Nc3ccccc3F)nc3c(oc4ccccc43)c2=O)c1	-16%	.	-27%[46.1 µM]	.	-7	.
COc1cc(/C=C/C(=O)O)ccc1OS(=O)(=O)c1cc(C)ccc1C	-2%	40%	2%[46.1 µM]	-1%	0	10%
COc1ccc(S(=O)(=O)NC(C(=O)NCCc2ccccn2)C(C)C)cc1 (stereo not drawn)	-4%	21%	7%	-7%	-66*	30%
Cc1cc(C)c2c(NC(=O)c3ccccc3Cl)c(C(=O)NCc3ccc(Cl)cc3)sc2n1	-25%	.	?	.	-38	?
CCc1cccc(C)c1NC(=O)C1CCN(c2nnc(C)c3c(C)n(-c4ccccc4)nc23)CC1	-10%	.	.	.	-20	9%[46.1 µM]
Cc1ccc(C(=O)NCc2ccc3c(c2)CCN3C(=O)c2ccc(C)cc2)cc1	-15%	.	.	.	-64*	-24%[46.1 µM]
O=C(CSc1nnc(CNC(=O)C23CC4CC(CC(C4)C2)C3)n1-c1ccccc1)Nc1ccc(F)cc1	?	?	?	-3%	63	-26%
CCOc1ccc(C2=NC(c3ccncc3)=Nc3ccc(C)cc3N2)cc1OCC	-28%	.	?	.	-13	-22%[46.1 µM]
COc1ccccc1C1CN(Cc2cccc3c2OCO3)Cc2ccccc2O1 (stereo not drawn)	4%	.	.	.	.	.
CCCCNC(=O)C(NC(=O)c1ccc(C(F)(F)F)cc1)C(=O)c1ccccc1 (stereo not drawn)	-8%	.	.	.	17	.
